# Experimental data taken from PubChem BioAssay AID1159580 (chemical genetic matrix, 2015).
# The whole screen tested about 5,500 compounds, of which about 2,000 (36%) were called active. Not shown: some 18% with an inconclusive outcome. This is one part of the list. A number with no mark means an inactive call. Rule as the data show it: active = normalized growth mostly below about 0.91 (no sharp cut-off); inconclusive = no clear call, values can overlap the other calls; inactive = mostly above about 0.92.
# Assay: chemical genetic growth profiling, strain panel (AID 1159580);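 also: tested at 20 µM; growth read once vehicle control cultures reached saturation at 30 °C; 1 = growth at the plate median or of vehicle wells; lower values mean less growth of the strain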
# Details: growth OD
smiles,measurement,setting,value
CC(C(=O)O)c1ccc(N2Cc3ccccc3C2=O)cc1 (configuration not stated),normalized growth,"S. cerevisiae deletion strains, locus YKL009W, strain mrt4, active compounds read low",0.998
same,normalized growth,"S. cerevisiae deletion strains, locus YKL068W, active compounds read low",1
same,normalized growth,"S. cerevisiae deletion strains, locus YKL085W, strain MDH1 (second series), active compounds read low",0.99
same,normalized growth,"S. cerevisiae deletion strains, locus YKL085W, strain MDH1, active compounds read low",0.99
same,normalized growth,"S. cerevisiae deletion strains, locus YKL160W, strain elf1, active compounds read low",0.986
same,normalized growth,"S. cerevisiae deletion strains, locus YKL190W, strain CNB1, active compounds read low",1.01
same,normalized growth,"S. cerevisiae deletion strains, locus YKR001C, strain vps1, active compounds read low",0.976
same,normalized growth,"S. cerevisiae deletion strains, locus YKR026C, strain gcn3, active compounds read low",0.986
same,normalized growth,"S. cerevisiae deletion strains, locus YKR091W, strain srl3, active compounds read low",0.983
same,normalized growth,"S. cerevisiae deletion strains, locus YLL001W, strain dnm1, active compounds read low",0.96
same,normalized growth,"S. cerevisiae deletion strains, locus YLL026W, active compounds read low",0.988
same,normalized growth,"S. cerevisiae deletion strains, locus YLL041C, strain sdh2, active compounds read low",0.99
same,normalized growth,"S. cerevisiae deletion strains, locus YLR027C, strain aat2, active compounds read low",0.985
same,normalized growth,"S. cerevisiae deletion strains, locus YLR039C, strain RIC1, active compounds read low",0.994
same,normalized growth,"S. cerevisiae deletion strains, locus YLR058C, strain SHM2, active compounds read low",1.01
same,normalized growth,"S. cerevisiae deletion strains, locus YLR102C, strain apc9, active compounds read low",0.992
same,normalized growth,"S. cerevisiae deletion strains, locus YLR113W, strain HOG1, active compounds read low",0.984
same,normalized growth,"S. cerevisiae deletion strains, locus YLR221C, strain rsa3, active compounds read low",0.928
same,normalized growth,"S. cerevisiae deletion strains, locus YLR258W, strain gsy2, active compounds read low",0.976
same,normalized growth,"S. cerevisiae deletion strains, locus YLR262C, strain YPT6 (second series), active compounds read low",0.966
same,normalized growth,"S. cerevisiae deletion strains, locus YLR262C, strain YPT6, active compounds read low",1.03
same,normalized growth,"S. cerevisiae deletion strains, locus YLR268W, strain sec22, active compounds read low",0.997
same,normalized growth,"S. cerevisiae deletion strains, locus YLR320W, strain mms22, active compounds read low",0.918
same,normalized growth,"S. cerevisiae deletion strains, locus YLR330W, strain CHS5, active compounds read low",1.01
same,normalized growth,"S. cerevisiae deletion strains, locus YLR342W, strain FKS1 (second series), active compounds read low",1.01
same,normalized growth,"S. cerevisiae deletion strains, locus YLR342W, strain FKS1, active compounds read low",0.981
same,normalized growth,"S. cerevisiae deletion strains, locus YLR357W, strain rsc2, active compounds read low",0.957
same,normalized growth,"S. cerevisiae deletion strains, locus YLR370C, strain arc18, active compounds read low",0.974
same,normalized growth,"S. cerevisiae deletion strains, locus YLR371W, strain rom2, active compounds read low",0.995
same,normalized growth,"S. cerevisiae deletion strains, locus YLR384C, strain iki3, active compounds read low",0.984
same,normalized growth,"S. cerevisiae deletion strains, locus YLR418C, strain cdc73, active compounds read low",0.951
same,normalized growth,"S. cerevisiae deletion strains, locus YML016C, strain PPZ1, active compounds read low",1.02
same,normalized growth,"S. cerevisiae deletion strains, locus YML032C, strain rad52, active compounds read low",0.975
same,normalized growth,"S. cerevisiae deletion strains, locus YML120C, strain ndi1, active compounds read low",0.934
same,normalized growth,"S. cerevisiae deletion strains, locus YML124C, strain tub3, active compounds read low",0.993
same,normalized growth,"S. cerevisiae deletion strains, locus YMR058W, strain fet3, active compounds read low",0.984
same,normalized growth,"S. cerevisiae deletion strains, locus YMR078C, strain ctf18, active compounds read low",0.995
same,normalized growth,"S. cerevisiae deletion strains, locus YMR125W, strain sto1, active compounds read low",0.973
same,normalized growth,"S. cerevisiae deletion strains, locus YMR129W, active compounds read low",0.986
same,normalized growth,"S. cerevisiae deletion strains, locus YMR205C, strain PFK2, active compounds read low",0.98
same,normalized growth,"S. cerevisiae deletion strains, locus YMR223W, strain ubp8, active compounds read low",0.98
same,normalized growth,"S. cerevisiae deletion strains, locus YMR231W, strain pep5, active compounds read low",0.988
same,normalized growth,"S. cerevisiae deletion strains, locus YMR307W, strain GAS1, active compounds read low",1.07
same,normalized growth,"S. cerevisiae deletion strains, locus YNL067W, strain RPL9B, active compounds read low",1.01
same,normalized growth,"S. cerevisiae deletion strains, locus YNL071W, strain lat1, active compounds read low",0.999
same,normalized growth,"S. cerevisiae deletion strains, locus YNL153C, strain GIM3, active compounds read low",1.01
same,normalized growth,"S. cerevisiae deletion strains, locus YNL183C, strain NPR1, active compounds read low",0.941
same,normalized growth,"S. cerevisiae deletion strains, locus YNL209W, strain ssb2, active compounds read low",0.973
same,normalized growth,"S. cerevisiae deletion strains, locus YNL233W, strain BNI4, active compounds read low",1.01
same,normalized growth,"S. cerevisiae deletion strains, locus YNL248C, strain rpa49, active compounds read low",0.968
same,normalized growth,"S. cerevisiae deletion strains, locus YNL250W, strain rad50, active compounds read low",1.01
same,normalized growth,"S. cerevisiae deletion strains, locus YNL271C, strain bni1, active compounds read low",0.984
same,normalized growth,"S. cerevisiae deletion strains, locus YNL298W, strain CLA4, active compounds read low",0.981
same,normalized growth,"S. cerevisiae deletion strains, locus YNL307C, strain MCK1, active compounds read low",0.986
same,normalized growth,"S. cerevisiae deletion strains, locus YNL322C, strain KRE1 (second series), active compounds read low",0.818 (active)
same,normalized growth,"S. cerevisiae deletion strains, locus YNL322C, strain KRE1, active compounds read low",1.01
same,normalized growth,"S. cerevisiae deletion strains, locus YNR049C, strain mso1, active compounds read low",0.987
same,normalized growth,"S. cerevisiae deletion strains, locus YNR052C, strain pop2, active compounds read low",0.989
same,normalized growth,"S. cerevisiae deletion strains, locus YOL006C, strain TOP1, active compounds read low",0.975
same,normalized growth,"S. cerevisiae deletion strains, locus YOL012C, strain htz1",1.17
same,normalized growth,"S. cerevisiae deletion strains, locus YOL147C, strain pex11, active compounds read low",0.991
same,normalized growth,"S. cerevisiae deletion strains, locus YOR001W, strain rrp6, active compounds read low",0.981
same,normalized growth,"S. cerevisiae deletion strains, locus YOR061W, strain CKA2, active compounds read low",1.02
same,normalized growth,"S. cerevisiae deletion strains, locus YOR069W, strain VPS5, active compounds read low",1.01
same,normalized growth,"S. cerevisiae deletion strains, locus YOR070C, strain gyp1, active compounds read low",0.982
same,normalized growth,"S. cerevisiae deletion strains, locus YOR080W, strain dia2, active compounds read low",0.987
same,normalized growth,"S. cerevisiae deletion strains, locus YOR083W, strain WHI5, active compounds read low",0.965
same,normalized growth,"S. cerevisiae deletion strains, locus YOR106W, strain vam3, active compounds read low",0.957
same,normalized growth,"S. cerevisiae deletion strains, locus YOR136W, strain idh2, active compounds read low",0.991
same,normalized growth,"S. cerevisiae deletion strains, locus YOR144C, strain elg1, active compounds read low",0.995
same,normalized growth,"S. cerevisiae deletion strains, locus YOR184W, strain ser1, active compounds read low",0.963
same,normalized growth,"S. cerevisiae deletion strains, locus YOR231W, strain MKK1, active compounds read low",0.973
same,normalized growth,"S. cerevisiae deletion strains, locus YOR265W, strain rbl2, active compounds read low",0.982
same,normalized growth,"S. cerevisiae deletion strains, locus YOR270C, strain vph1, active compounds read low",1.03
same,normalized growth,"S. cerevisiae deletion strains, locus YOR290C, strain snf2, active compounds read low",0.917
same,normalized growth,"S. cerevisiae deletion strains, locus YOR316C, strain cot1, active compounds read low",0.998
same,normalized growth,"S. cerevisiae deletion strains, locus YPL051W, strain arl3, active compounds read low",0.995
same,normalized growth,"S. cerevisiae deletion strains, locus YPL078C, strain atp4, active compounds read low",0.984
same,normalized growth,"S. cerevisiae deletion strains, locus YPL106C, strain sse1, active compounds read low",0.984
same,normalized growth,"S. cerevisiae deletion strains, locus YPL240C, strain hsp82, active compounds read low",0.99
same,normalized growth,"S. cerevisiae deletion strains, locus YPL256C, strain CLN2, active compounds read low",0.984
same,normalized growth,"S. cerevisiae deletion strains, locus YPR119W, strain clb2, active compounds read low",0.993
same,normalized growth,"S. cerevisiae deletion strains, locus YPR141C, strain kar3, active compounds read low",1.01
same,normalized growth,"S. cerevisiae deletion strains, locus YPR163C, strain tif3, active compounds read low",0.996
same,normalized growth,"S. cerevisiae deletion strains, locus YPR167C, strain met16, active compounds read low",0.982
same,normalized growth,"S. cerevisiae deletion strains, strain wtn01, active compounds read low",0.987
same,normalized growth,"S. cerevisiae strains, strain wild type, active compounds read low",1.01
